The campaign covered roughly 390,000 compounds. About 17,000 (4.4%) were called active. Inconclusive results (about 8%) are left out. The rule behind the calls is not given here. This excerpt belongs to a sample that is enriched for actives.
What follows are molecules tested against T1, Lysine-specific demethylase 4A (Homo sapiens) (UniProt O75164) (assay: qHTS Assay for Inhibitors of JMJD2A-Tudor Domain. [Related pubchem assays (depositor defined):AID504402]).
T1 sequence (whole entry): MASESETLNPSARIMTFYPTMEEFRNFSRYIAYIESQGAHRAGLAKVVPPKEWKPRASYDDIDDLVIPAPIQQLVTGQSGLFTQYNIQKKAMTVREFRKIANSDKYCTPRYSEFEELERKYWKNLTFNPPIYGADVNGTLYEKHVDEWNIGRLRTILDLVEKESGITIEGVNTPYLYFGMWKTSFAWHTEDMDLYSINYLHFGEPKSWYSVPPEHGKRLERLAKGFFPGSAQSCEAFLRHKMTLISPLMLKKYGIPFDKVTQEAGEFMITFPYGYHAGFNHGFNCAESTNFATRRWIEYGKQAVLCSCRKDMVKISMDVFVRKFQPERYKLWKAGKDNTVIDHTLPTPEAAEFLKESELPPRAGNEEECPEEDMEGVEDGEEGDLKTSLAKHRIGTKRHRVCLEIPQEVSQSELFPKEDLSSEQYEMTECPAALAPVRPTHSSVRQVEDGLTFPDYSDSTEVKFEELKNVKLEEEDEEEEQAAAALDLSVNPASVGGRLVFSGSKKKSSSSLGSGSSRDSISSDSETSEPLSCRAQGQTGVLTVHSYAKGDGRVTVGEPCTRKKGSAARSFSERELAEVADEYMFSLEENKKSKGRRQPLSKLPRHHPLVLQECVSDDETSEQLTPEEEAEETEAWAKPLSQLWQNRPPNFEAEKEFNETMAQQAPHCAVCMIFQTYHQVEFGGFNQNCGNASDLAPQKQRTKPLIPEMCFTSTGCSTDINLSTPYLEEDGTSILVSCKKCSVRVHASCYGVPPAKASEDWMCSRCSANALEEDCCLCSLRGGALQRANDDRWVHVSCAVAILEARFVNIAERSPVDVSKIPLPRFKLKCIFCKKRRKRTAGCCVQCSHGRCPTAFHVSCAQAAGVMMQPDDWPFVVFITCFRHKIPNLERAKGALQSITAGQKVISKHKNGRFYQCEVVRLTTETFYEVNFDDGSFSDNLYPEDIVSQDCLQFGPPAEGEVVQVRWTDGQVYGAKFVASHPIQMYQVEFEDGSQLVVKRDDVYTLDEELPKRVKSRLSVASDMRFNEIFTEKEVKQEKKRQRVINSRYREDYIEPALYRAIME
Type: functional

Potency, active:
CCCc1nnc(NC(=O)C2C(=O)c3cccc4c3N(CC4)C2=O)s1 (stereo not drawn) 44.7 µM, Cl.N[C@@H](CCC(=O)O)C(=O)O 20 µM, Cl.NC(CCC(=O)O)C(=O)O (stereo not drawn) 3.55 µM

— ChEMBL document CHEMBL1201862, “PubChem BioAssay data set” (2004)
